Records with an inconclusive call do not appear. The source made the active and inactive calls. Calls follow the shape of the dose curve; as a rule, active = well fitted cell-killing curve with a large enough effect; inconclusive = small, poorly fitted or top-dose-only effect, or effect the other way; inactive = flat fitted curve, though single readings scatter.
Key:
Assay in all cases: Primary qHTS to identify gynecologic anti-cancer compounds using libraries of approved drugs and bioactive compounds (AID 1345084); also: nearly all actives have a fitted effect of over 55% in size
Conditions in all cases: Gynecologic cancer cell panel viability, ATPlite luminescence, 48 h; series mostly up to 57.5 µM
[1] = test system: JEG-3
Summary of the method: (§1)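 Cells, 1,000 per well, were allowed to settle for 16 h at 37 C before compound addition. Five concentrations were tested for 48 h, and viability was read by ATPlite luminescence after 15 min at room temperature.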

[2] = test system: OV90
Summary of the method: as §1

[3] = test system: PA-1
Summary of the method: as §1

[4] = test system: SKOV3
Summary of the method: as §1

[5] = test system: Tov-21-G
Summary of the method: as §1

[6] = test system: Tov112D
Summary of the method: as §1
% is scaled to controls: 0 for no effect and ±100 for the full control effect.

COc1ccc(C2(O)CCC(N3CC[C@@H](NC(=O)CNC(=O)c4cccc(C(F)(F)F)c4)C3)CC2)cn1 (some centres not stated)
inactive: Potency [1] | Potency [2] | Potency [3] | Potency [4] | Potency [5] | Potency [6]

O=C(/C=C/c1ccccc1)OC[C@]12O[C@H]1[C@@H](O)[C@@H]1C=CO[C@@H](O[C@@H]3O[C@H](CO)[C@@H](O)[C@H](O)[C@H]3O)[C@@H]12
inactive: Potency [1] | Potency [2] | Potency [3] | Potency [4] | Potency [5] | Potency [6]

C[C@@H]1O[C@@H](O[C@@H]2[C@@H](O[C@@H]3O[C@@H](C)[C@H](O[C@@H]4OC[C@H](O)[C@H](O[C@@H]5OC[C@@H](O)[C@H](O)[C@H]5O)[C@H]4O)[C@@H](O[C@@H]4OC[C@](O)(CO)[C@H]4O)[C@H]3O)[C@H](OC(=O)[C@]34CCC(C)(C)C[C@H]3C3=CCC5[C@@]6(C)C[C@H](O)[C@H](O[C@@H]7O[C@H](CO[C@@H]8OC[C@H](O)[C@H](O)[C@H]8O)[C@@H](O)[C@H](O)[C@H]7O)C(C)(C)C6CC[C@@]5(C)[C@]3(C)C[C@H]4O)OC[C@H]2O)[C@H](O)[C@H](O)[C@H]1O (some centres not stated)
inactive: activity change, negative = cytotoxicity [1] -6.81% [at 6.55 µM] | activity change, negative = cytotoxicity [2] 10.7% [at 6.55 µM] | activity change, negative = cytotoxicity [3] 18.2% [at 6.55 µM] | activity change, negative = cytotoxicity [4] 4.47% [at 6.55 µM] | activity change, negative = cytotoxicity [5] -2.27% [at 6.55 µM] | activity change, negative = cytotoxicity [6] 7.07% [at 6.55 µM]

CC(=O)CC1CCC(C(C)C(=O)OCC(O)CO)O1 (configuration not stated)
inactive: Potency [1] | Potency [2] | Potency [3] | Potency [4] | Potency [5] | Potency [6]

C/C=C/C(O)C1OC(=O)CC1Nc1ccc(C(=O)O)cc1 (configuration not stated)
inactive: Potency [1] | Potency [2] | Potency [3] | Potency [4] | Potency [5] | Potency [6]

CC(C)=CCC/C(C)=C/CCC1(C)Oc2c(c(O)cc3c2CN(C(CCC(=O)O)C(=O)O)C3=O)CC1O (configuration not stated)
inactive: Potency [1] | Potency [2] | Potency [3] | Potency [4] | Potency [5] | Potency [6]

CC(=O)O[C@@H]1[C@@H](CO)O[C@@](CO)(O[C@H]2O[C@H](COC(=O)/C=C/c3ccccc3)[C@@H](O)[C@H](O)[C@H]2O)[C@H]1O
inactive: Potency [1] | Potency [2] | Potency [3] | Potency [4] | Potency [5] | Potency [6]

COC(=O)C1=CO[C@@H](O[C@@H]2O[C@H](CO)[C@@H](O)[C@H](O)[C@H]2O)[C@H]2[C@@H]1CC(OC)O[C@@H]2C (some centres not stated)
inactive: Potency [1] | Potency [2] | Potency [3] | Potency [4] | Potency [5] | Potency [6]

CC1CCN(C(=O)CC#N)CC1N(C)c1ncnc2[nH]ccc12 (configuration not stated)
inactive: Potency [1] | Potency [2] | Potency [3] | Potency [4] | Potency [5] | Potency [6]

O=C(O)/C=C/c1cc2c(cc1O[C@@H]1O[C@H](CO)[C@@H](O)[C@H](O)[C@H]1O)OCO2
inactive: Potency [1] | Potency [2] | Potency [3] | Potency [4] | Potency [5] | Potency [6]

COc1ccc(N2CCOCC2)c2sc(NC(=O)N3CCC(C)(O)CC3)nc12
inactive: Potency [1] | Potency [2] | Potency [3] | Potency [4] | Potency [5] | Potency [6]

CCOCCOC(=O)/C=C/c1ccc(OC)cc1
inactive: Potency [1] | Potency [2] | Potency [3] | Potency [4] | Potency [5] | Potency [6]

CC12CCC3c4ccc(OC5OC(C(=O)O)C(O)C(O)C5O)cc4CCC3C1CCC2O (configuration not stated)
inactive: Potency [1] | Potency [2] | Potency [3] | Potency [4] | Potency [5] | Potency [6]

CC/C=C\CCO[C@@H]1O[C@H](CO)[C@@H](O)[C@H](O)[C@H]1O
inactive: Potency [1] | Potency [2] | Potency [3] | Potency [4] | Potency [5] | Potency [6]

C/C=C(\C)C(=O)O[C@@H]1CC2[C@@H](CC=C3C[C@@H](O[C@H]4C[C@H](OC)[C@H](O[C@H]5C[C@H](OC)[C@H](O[C@@H]6O[C@H](C)[C@@H](O[C@H]7C[C@H](OC)[C@H](O[C@@H]8O[C@H](CO)[C@@H](O)[C@H](O)[C@H]8O)[C@@H](C)O7)[C@H](OC)[C@H]6O)[C@@H](C)O5)[C@@H](C)O4)CC[C@@]32C)[C@@]2(O)CC[C@H](C(C)=O)[C@@]12C (some centres not stated)
inactive: activity change, negative = cytotoxicity [1] -4.6% [at 6.55 µM] | activity change, negative = cytotoxicity [2] -1.27% [at 6.55 µM] | activity change, negative = cytotoxicity [3] -4.92% [at 6.55 µM] | activity change, negative = cytotoxicity [4] -3.56% [at 6.55 µM] | activity change, negative = cytotoxicity [5] -5.17% [at 6.55 µM] | activity change, negative = cytotoxicity [6] 5.73% [at 6.55 µM]

CC(C)(O)CC(CO)NC(=O)CC(O)CC(=O)Cc1ccccc1 (configuration not stated)
inactive: Potency [1] | Potency [2] | Potency [3] | Potency [4] | Potency [5] | Potency [6]

C[C@@H]1C(=O)O[C@H]2C[C@]34[C@H]5C[C@@H](C(C)(C)C)[C@]36[C@@H](OC(=O)[C@H]6O)O[C@]4(C(=O)O5)[C@]21O
inactive: Potency [1] | Potency [2] | Potency [3] | Potency [4] | Potency [5] | Potency [6]

C[C@H](CCC(=O)O)[C@H]1CC[C@H]2[C@@H]3C[C@H](O)[C@@H]4C[C@H](O)CC[C@]4(C)[C@H]3CC[C@]12C
inactive: Potency [1] | Potency [2] | Potency [3] | Potency [4] | Potency [5] | Potency [6]

O=C(OCC1=CC(O)C2C=CO[C@@H](O[C@@H]3O[C@H](CO)[C@@H](O)[C@H](O)[C@H]3O)C12)c1ccccc1 (some centres not stated)
inactive: Potency [1] | Potency [2] | Potency [3] | Potency [4] | Potency [5] | Potency [6]

C/C=C/c1ccc2c(c1)[C@@H](C)[C@H](c1ccc(O)cc1)O2
inactive: Potency [1] | Potency [2] | Potency [3] | Potency [4] | Potency [5] | Potency [6]

C=C[C@H]1CN2CC[C@H]1C[C@@H]2C(O)c1ccnc2ccc(OC)cc12 (some centres not stated)
inactive: Potency [1] | Potency [2] | Potency [3] | Potency [4] | Potency [5] | Potency [6]

CC(=O)O[C@H]1[C@@H](O)[C@H](O[C@H]2[C@@H]3C=CO[C@@H](O[C@H]4O[C@@H](CO)[C@H](O)[C@@H](O)[C@@H]4O)[C@@H]3[C@@]3(CO)O[C@@H]23)O[C@@H](C)[C@@H]1OC(=O)/C=C/c1ccccc1
inactive: Potency [1] | Potency [2] | Potency [3] | Potency [4] | Potency [5] | Potency [6]

O=C1NC(=O)C(c2cn(-c3ccccc3)nc2-c2ccc(F)cc2)N1 (configuration not stated)
inactive: Potency [1] | Potency [2] | Potency [3] | Potency [4] | Potency [5] | Potency [6]

CC(O)(CC(=O)O)CC(=O)OCc1ccc(O[C@@H]2O[C@H](CO)[C@@H](O)[C@H](O)[C@H]2O)cc1 (some centres not stated)
inactive: Potency [1] | Potency [2] | Potency [3] | Potency [4] | Potency [5] | Potency [6]

O=C1CC2(CCCC2)[C@H](O)C(=O)N1CCCCN1CCN(c2ncccn2)CC1
inactive: Potency [1] | Potency [2] | Potency [3] | Potency [4] | Potency [5] | Potency [6]

Cc1nc2sc(C(=O)NCc3ccncc3)c(N)c2c(C)c1Cl
inactive: Potency [1] | Potency [2] | Potency [3] | Potency [4] | Potency [5] | Potency [6]

CC(=O)c1ccc(O[C@@H]2O[C@H](CO)[C@@H](O)[C@H](O)[C@H]2O)cc1
inactive: Potency [1] | Potency [2] | Potency [3] | Potency [4] | Potency [5] | Potency [6]

CC1(C)CC[C@]2(C(=O)O[C@@H]3O[C@H](CO)[C@@H](O)[C@H](O)[C@H]3O)CC[C@]3(C)C(=CCC4[C@@]5(C)C[C@@H](O)[C@H](O)C(C)(C)C5[C@H](O)C[C@]43C)[C@@H]2[C@@H]1O (some centres not stated)
inactive: Potency [1] | Potency [2] | Potency [3] | Potency [4] | Potency [5] | Potency [6]

CC(=O)O[C@H]1CC[C@@]2(C)C(CC[C@@H](C)[C@]23Cc2c(O)cc4c(c2O3)CN([C@@H](CCC(=O)O)C(=O)O)C4=O)C1(C)C (some centres not stated)
inactive: Potency [1] | Potency [2] | Potency [3] | Potency [4] | Potency [5] | Potency [6]

CC(C)CC1NC(=O)C(C)NC(=O)C(CC(C)C)OC(=O)CCCNC1=O (configuration not stated)
inactive: Potency [1] | Potency [2] | Potency [3] | Potency [4] | Potency [5] | Potency [6]

COc1ccc(C2COc3cc(O)ccc3C2)c(O)c1 (configuration not stated)
inactive: Potency [1] | Potency [2] | Potency [3] | Potency [4] | Potency [5] | Potency [6]

CC(C)O[C@@H]1O[C@H](CO)[C@@H](O)[C@H](O)[C@H]1O
inactive: Potency [1] | Potency [2] | Potency [3] | Potency [4] | Potency [5] | Potency [6]

O=C1NC(Cc2c[nH]c3ccccc23)C(=O)NC1Cc1cnc[nH]1 (configuration not stated)
inactive: Potency [1] | Potency [2] | Potency [3] | Potency [4] | Potency [5] | Potency [6]

C=C1C[C@]23C[C@H]1[C@@H](O)C[C@H]2[C@@]12C=C[C@H](O)[C@@](C)(C(=O)O1)[C@H]2[C@@H]3C(=O)O
inactive: Potency [1] | Potency [2] | Potency [3] | Potency [4] | Potency [5] | Potency [6]

COc1cc(C)c(C(=O)O[C@H]2[C@@H](OC(C)=O)[C@H](n3ccc(=O)[nH]c3=O)O[C@@H]2CO)c(OC)c1
inactive: Potency [1] | Potency [2] | Potency [3] | Potency [4] | Potency [5] | Potency [6]

COc1cc(O)c2c(c1)C1=CC(O)C(O)CC1(C)OC2=O (configuration not stated)
inactive: Potency [1] | Potency [2] | Potency [3] | Potency [4] | Potency [5] | Potency [6]

CC1(C)CC[C@]2(C(=O)O[C@@H]3O[C@H](CO)[C@@H](O)[C@H](O)[C@H]3O)CC[C@]3(C)C(=CCC4[C@@]5(C)CC[C@H](O[C@@H]6O[C@H](C(=O)O)[C@@H](O)[C@H](O)[C@H]6O)[C@@](C)(CO)C5CC[C@]43C)C2C1 (some centres not stated)
inactive: activity change, negative = cytotoxicity [1] -2.45% [at 11.6 µM] | activity change, negative = cytotoxicity [2] 8.98% [at 11.6 µM] | activity change, negative = cytotoxicity [3] 2.88% [at 11.6 µM] | activity change, negative = cytotoxicity [4] 0% [at 11.6 µM] | activity change, negative = cytotoxicity [5] 2.2% [at 11.6 µM] | activity change, negative = cytotoxicity [6] 2.24% [at 11.6 µM]

Reference: PubChem BioAssay (NCATS)
